{"source": "the supplement of paper PMC6555819", "test_in_all_cases": "PBM binding z-score (relative to random genomic background probes); higher = stronger binding; sequences stand for … in GC…GCGATTGACAGCGTAGAATGAAGG", "key": {"[1]": {"test_system": "PPARg:RXRa DBDmut IVT, anti-RXR (DBD mutation: RXRa K156A/R161A, NR concentration 270 nM, RXRa partner concentration 90 nM)", "how_it_was_run": "(§1)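 For binding z-scores, the reference was random background probes on custom Agilent 4×180K protein-binding microarrays. These arrays were incubated 1 h with ligand-free nuclear receptor dimers in PBS pH 7.4, 2% milk, 0.02% Triton X-100, 1 mM DTT, 0.2 mg/mL BSA and 0.4 mg/ml salmon testes DNA. Fluorescence was scanned after antibody detection of each partner (one per run) and regression-normalized.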"}, "[2]": {"test_system": "PPARg:RXRa IVT, anti-PPARg (NR concentration 270 nM, RXRa partner concentration 90 nM)", "how_it_was_run": "as §1"}, "[3]": {"test_system": "PPARg DBDmut:RXRa IVT, anti-PPARg (DBD mutation: PPARg1 K132A/R137A, NR concentration 270 nM, RXRa partner concentration 90 nM)", "how_it_was_run": "as §1"}, "[4]": {"test_system": "PPARg DBDmut IVT, anti-PPARg (DBD mutation: PPARg1 K132A/R137A, NR concentration 270 nM)", "how_it_was_run": "as §1"}, "[5]": {"test_system": "PPARg homodimer (NR concentration 180 nM)", "how_it_was_run": "as §1"}, "[6]": {"test_system": "PXR:RXRa (NR concentration 270 nM, RXRa partner concentration 90 nM)", "how_it_was_run": "as §1"}, "[7]": {"test_system": "PXR homodimer (NR concentration 270 nM)", "how_it_was_run": "as §1"}, "[8]": {"test_system": "RARa:RXR (NR concentration 270 nM, RXRa partner concentration 90 nM)", "how_it_was_run": "as §1"}, "[9]": {"test_system": "RARa homodimer (NR concentration 270 nM)", "how_it_was_run": "as §1"}, "[10]": {"test_system": "RARb:RXRa (NR concentration 270 nM, RXRa partner concentration 90 nM)", "how_it_was_run": "as §1"}}}
{"sequence": "ATCTCTAGGTAAAGAAAGTTCAGTGAATGCAAAT", "values": [{"measurement": "PBM binding z-score", "setting": "[1]", "value": 2}, {"measurement": "PBM binding z-score", "setting": "[2]", "value": 1.69}, {"measurement": "PBM binding z-score", "setting": "[3]", "value": 1.32}, {"measurement": "PBM binding z-score", "setting": "[4]", "value": 0.83}, {"measurement": "PBM binding z-score", "setting": "[5]", "value": 1.41}, {"measurement": "PBM binding z-score", "setting": "[6]", "value": 2.68}, {"measurement": "PBM binding z-score", "setting": "[7]", "value": 1.68}, {"measurement": "PBM binding z-score", "setting": "[8]", "value": 1.42}, {"measurement": "PBM binding z-score", "setting": "[9]", "value": 1.41}, {"measurement": "PBM binding z-score", "setting": "[10]", "value": 1.82}]}
{"sequence": "AGTCAAAGTTCAGGACGAGGTAACTTAAAGCACG", "values": [{"measurement": "PBM binding z-score", "setting": "[1]", "value": -0.0506}, {"measurement": "PBM binding z-score", "setting": "[2]", "value": 2.05}, {"measurement": "PBM binding z-score", "setting": "[3]", "value": 0.457}, {"measurement": "PBM binding z-score", "setting": "[4]", "value": 0.0759}, {"measurement": "PBM binding z-score", "setting": "[5]", "value": 1.75}, {"measurement": "PBM binding z-score", "setting": "[6]", "value": 3.24}, {"measurement": "PBM binding z-score", "setting": "[7]", "value": 1.4}, {"measurement": "PBM binding z-score", "setting": "[8]", "value": 2.84}, {"measurement": "PBM binding z-score", "setting": "[9]", "value": 1.02}, {"measurement": "PBM binding z-score", "setting": "[10]", "value": 4.25}]}
{"sequence": "CCGACTGGGGTAAGGTTACCATAACGCACAGCCA", "values": [{"measurement": "PBM binding z-score", "setting": "[1]", "value": 1.25}, {"measurement": "PBM binding z-score", "setting": "[2]", "value": 2.26}, {"measurement": "PBM binding z-score", "setting": "[3]", "value": -0.489}, {"measurement": "PBM binding z-score", "setting": "[4]", "value": -1.25}, {"measurement": "PBM binding z-score", "setting": "[5]", "value": 0.783}, {"measurement": "PBM binding z-score", "setting": "[6]", "value": 0.899}, {"measurement": "PBM binding z-score", "setting": "[7]", "value": -0.126}, {"measurement": "PBM binding z-score", "setting": "[8]", "value": 1.55}, {"measurement": "PBM binding z-score", "setting": "[9]", "value": 0.484}, {"measurement": "PBM binding z-score", "setting": "[10]", "value": 1.3}]}
{"sequence": "TCGAGGAGGTTAGTCGGGGCATTCAGCCAACATA", "values": [{"measurement": "PBM binding z-score", "setting": "[1]", "value": 1.28}, {"measurement": "PBM binding z-score", "setting": "[2]", "value": 0.923}, {"measurement": "PBM binding z-score", "setting": "[3]", "value": -0.713}, {"measurement": "PBM binding z-score", "setting": "[4]", "value": -1.04}, {"measurement": "PBM binding z-score", "setting": "[5]", "value": 0.777}, {"measurement": "PBM binding z-score", "setting": "[6]", "value": 1.05}, {"measurement": "PBM binding z-score", "setting": "[7]", "value": 0.348}, {"measurement": "PBM binding z-score", "setting": "[8]", "value": 0.897}, {"measurement": "PBM binding z-score", "setting": "[9]", "value": -0.313}, {"measurement": "PBM binding z-score", "setting": "[10]", "value": 1.01}]}
{"sequence": "ATATCTAGGTAAGACTCAGTTCAGTGAAGAACGC", "values": [{"measurement": "PBM binding z-score", "setting": "[1]", "value": 5.77}, {"measurement": "PBM binding z-score", "setting": "[2]", "value": 4.56}, {"measurement": "PBM binding z-score", "setting": "[3]", "value": 2.06}, {"measurement": "PBM binding z-score", "setting": "[4]", "value": 1.25}, {"measurement": "PBM binding z-score", "setting": "[5]", "value": 0.747}, {"measurement": "PBM binding z-score", "setting": "[6]", "value": 0.999}, {"measurement": "PBM binding z-score", "setting": "[7]", "value": 1.25}, {"measurement": "PBM binding z-score", "setting": "[8]", "value": 0.287}, {"measurement": "PBM binding z-score", "setting": "[9]", "value": 1.13}, {"measurement": "PBM binding z-score", "setting": "[10]", "value": 0.401}]}
{"sequence": "TTACCAAGGTGGAGGTCGTTGATCCCTCTGTAGA", "values": [{"measurement": "PBM binding z-score", "setting": "[1]", "value": -0.0945}, {"measurement": "PBM binding z-score", "setting": "[2]", "value": 0.927}, {"measurement": "PBM binding z-score", "setting": "[3]", "value": -0.0829}, {"measurement": "PBM binding z-score", "setting": "[4]", "value": 0.467}, {"measurement": "PBM binding z-score", "setting": "[5]", "value": 0.494}, {"measurement": "PBM binding z-score", "setting": "[6]", "value": 1.37}, {"measurement": "PBM binding z-score", "setting": "[7]", "value": -0.028}, {"measurement": "PBM binding z-score", "setting": "[8]", "value": 1.58}, {"measurement": "PBM binding z-score", "setting": "[9]", "value": -0.0306}, {"measurement": "PBM binding z-score", "setting": "[10]", "value": 0.92}]}
{"sequence": "CAAACTAGGTCAAAGGTCATAGTCGAGCCAACCA", "values": [{"measurement": "PBM binding z-score", "setting": "[1]", "value": 8.7}, {"measurement": "PBM binding z-score", "setting": "[2]", "value": 9.39}, {"measurement": "PBM binding z-score", "setting": "[3]", "value": 3.36}, {"measurement": "PBM binding z-score", "setting": "[4]", "value": 4.08}, {"measurement": "PBM binding z-score", "setting": "[5]", "value": 5.55}, {"measurement": "PBM binding z-score", "setting": "[6]", "value": 7.06}, {"measurement": "PBM binding z-score", "setting": "[7]", "value": 1.04}, {"measurement": "PBM binding z-score", "setting": "[8]", "value": 8.82}, {"measurement": "PBM binding z-score", "setting": "[9]", "value": 2.53}, {"measurement": "PBM binding z-score", "setting": "[10]", "value": 5.59}]}
{"sequence": "TATTGTAGATCAGCAGGTTAAGAAAGCTGGCCAA", "values": [{"measurement": "PBM binding z-score", "setting": "[1]", "value": -0.472}, {"measurement": "PBM binding z-score", "setting": "[2]", "value": 0.909}, {"measurement": "PBM binding z-score", "setting": "[3]", "value": 0.264}, {"measurement": "PBM binding z-score", "setting": "[4]", "value": -0.14}, {"measurement": "PBM binding z-score", "setting": "[5]", "value": -0.31}, {"measurement": "PBM binding z-score", "setting": "[6]", "value": -0.184}, {"measurement": "PBM binding z-score", "setting": "[7]", "value": -0.219}, {"measurement": "PBM binding z-score", "setting": "[8]", "value": -0.00412}, {"measurement": "PBM binding z-score", "setting": "[9]", "value": -0.421}, {"measurement": "PBM binding z-score", "setting": "[10]", "value": -0.104}]}
{"sequence": "CAAACTAGGTGACGAAAGGTCAAAGTCGAATGAC", "values": [{"measurement": "PBM binding z-score", "setting": "[1]", "value": 8.02}, {"measurement": "PBM binding z-score", "setting": "[2]", "value": 7.93}, {"measurement": "PBM binding z-score", "setting": "[3]", "value": 1.7}, {"measurement": "PBM binding z-score", "setting": "[4]", "value": 2.14}, {"measurement": "PBM binding z-score", "setting": "[5]", "value": 4.87}, {"measurement": "PBM binding z-score", "setting": "[6]", "value": 5.93}, {"measurement": "PBM binding z-score", "setting": "[7]", "value": 1.38}, {"measurement": "PBM binding z-score", "setting": "[8]", "value": 6.62}, {"measurement": "PBM binding z-score", "setting": "[9]", "value": 1.88}, {"measurement": "PBM binding z-score", "setting": "[10]", "value": 4.82}]}
{"sequence": "CTTACTGGGCCATTCAGAGGTCATTGATCATATG", "values": [{"measurement": "PBM binding z-score", "setting": "[1]", "value": 6.81}, {"measurement": "PBM binding z-score", "setting": "[2]", "value": 6.21}, {"measurement": "PBM binding z-score", "setting": "[3]", "value": 0.768}, {"measurement": "PBM binding z-score", "setting": "[4]", "value": 1.22}, {"measurement": "PBM binding z-score", "setting": "[5]", "value": 2.09}, {"measurement": "PBM binding z-score", "setting": "[6]", "value": 4.88}, {"measurement": "PBM binding z-score", "setting": "[7]", "value": 2.99}, {"measurement": "PBM binding z-score", "setting": "[8]", "value": 4.16}, {"measurement": "PBM binding z-score", "setting": "[9]", "value": 0.436}, {"measurement": "PBM binding z-score", "setting": "[10]", "value": 3.23}]}
{"sequence": "CCTTACGGGTCACTCCAGGTTATAGCCTCGGAGT", "values": [{"measurement": "PBM binding z-score", "setting": "[1]", "value": 2.45}, {"measurement": "PBM binding z-score", "setting": "[2]", "value": 3.8}, {"measurement": "PBM binding z-score", "setting": "[3]", "value": -1.39}, {"measurement": "PBM binding z-score", "setting": "[4]", "value": -0.526}, {"measurement": "PBM binding z-score", "setting": "[5]", "value": 1.18}, {"measurement": "PBM binding z-score", "setting": "[6]", "value": 4.66}, {"measurement": "PBM binding z-score", "setting": "[7]", "value": 0.0423}, {"measurement": "PBM binding z-score", "setting": "[8]", "value": 3.43}, {"measurement": "PBM binding z-score", "setting": "[9]", "value": 0.55}, {"measurement": "PBM binding z-score", "setting": "[10]", "value": 3.64}]}
{"sequence": "TTACCAAGGAGAGCTGAGGTCGTTGATCCAACTC", "values": [{"measurement": "PBM binding z-score", "setting": "[1]", "value": -0.667}, {"measurement": "PBM binding z-score", "setting": "[2]", "value": -0.449}, {"measurement": "PBM binding z-score", "setting": "[3]", "value": -0.504}, {"measurement": "PBM binding z-score", "setting": "[4]", "value": -0.387}, {"measurement": "PBM binding z-score", "setting": "[5]", "value": 0.217}, {"measurement": "PBM binding z-score", "setting": "[6]", "value": 1.29}, {"measurement": "PBM binding z-score", "setting": "[7]", "value": 0.364}, {"measurement": "PBM binding z-score", "setting": "[8]", "value": 0.846}, {"measurement": "PBM binding z-score", "setting": "[9]", "value": -0.664}, {"measurement": "PBM binding z-score", "setting": "[10]", "value": 0.145}]}
